Values joined by “and” are separate entries in the source; they are usually repeats but may differ in a detail not shown here. Identical values can stand only once. Inconclusive results are not listed. Active and inactive are the calls of the source. The call rests on the fitted dose curve; in most records, active means well fitted curve in the direction sought with a large enough effect; inconclusive means small, poorly fitted or top-dose-only effect, or another doubt; inactive means no such curve, though single readings can be large; an effect the other way counts as inactive or inconclusive.

A short description of assay [1]: qHTS of pediatric cancer cell lines to identify multiple opportunities for drug repurposing: Primary screen for TC32 cells (AID 1347089). Further: nearly all actives have a fitted effect of over 60% in size. Summed up:
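Luminescent ATP read-out (CellTiter-Glo) of metabolically active TC32 cells after 48 h exposure. Concentration-response curves came from 11-point (MIPE, 0.78 nM–46 µM) or 8-point (NPC, 0.59 nM–46 µM) primary titrations; follow-up used 11 points.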

Assay [2] is described as follows: qHTS of pediatric cancer cell lines to identify multiple opportunities for drug repurposing: Primary screen for SJ-GBM2 cells (AID 1347091). The method, boiled down: (§1)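 Cell viability, CellTiter-Glo luminescence; 500-1,000 cells/well, 8- or 11-point titration, 48 h compound exposure at 37 degrees C, 5% CO2. Controls: DMSO neutral, bortezomib 2.3 µM final as positive.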

Assay [3] in a line: qHTS of pediatric cancer cell lines to identify multiple opportunities for drug repurposing: Primary screen for A673 cells (AID 1347092). Further: nearly all actives have a fitted effect of over 45% in size. Summed up:
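Cell viability of A673 measured by CellTiter-Glo ATP luminescence after 48 hours compound exposure. Dilution series spanned 0.78 nM to 46 µM (MIPE, 11-point) or 0.59 nM to 46 µM (NPC, 8-point); bortezomib 2.3 uM positive control.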
(Quantitative high-throughput screening tests each substance at several concentrations.)

Assay [4] is described as follows: qHTS of pediatric cancer cell lines to identify multiple opportunities for drug repurposing: Primary screen for SK-N-MC cells (AID 1347093). The method, boiled down: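 Metabolically active cells were quantified by ATP-dependent luminescence (CellTiter-Glo, 15 min at room temperature) following 48 h treatment. Cells had been plated at 500-1,000 per well and settled for 5 h beforehand.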

The nature of assay [5]: qHTS of pediatric cancer cell lines to identify multiple opportunities for drug repurposing: Primary screen for BT-37 cells (AID 1347094). The method, boiled down:
(§2)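 Cells seeded at 500-1,000 cells/well in growth media, rested 5 hours at 37 degrees C, 5% CO2, then dosed; MIPE compounds at 11-point (from 0.78 nM) and NPC at 8-point (from 0.59 nM) final concentrations. Viability by CellTiter-Glo luminescence after 48 hours.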

A short description of assay [6]: qHTS of pediatric cancer cell lines to identify multiple opportunities for drug repurposing: Primary screen for NB-EBc1 cells (AID 1347095). The method, boiled down:
as §2

The nature of assay [7]: qHTS of pediatric cancer cell lines to identify multiple opportunities for drug repurposing: Primary screen for U-2 OS cells (AID 1347096). Further: nearly all actives have a fitted effect of over 50% in size. The method, boiled down:
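Cells (500-1,000/well) rested 5 h, then received compounds for 48 h; metabolically active cells were measured by CellTiter-Glo luminescence. Final concentrations spanned up to 46 µM (MIPE, 11-point) or 0.59 nM-46 µM (NPC, 8-point) in primary screens, 11-point in follow-ups.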

The nature of assay [8]: qHTS of pediatric cancer cell lines to identify multiple opportunities for drug repurposing: Primary screen for Saos-2 cells (AID 1347097). Further: nearly all actives have a fitted effect of over 40% in size. The method, boiled down: as §2
A short description of assay [9]: qHTS of pediatric cancer cell lines to identify multiple opportunities for drug repurposing: Primary screen for DAOY cells (AID 1347090). Further: nearly all actives have a fitted effect of over 55% in size. The method, boiled down:
as §1
Potency means the concentration at half of the fitted maximal effect.

Consider `Cc1ccc(C(C)(O)c2nc3ccccc3s2)c(C)c1` (centres undefined), for which the Potency result in assay [1] and in [7] was “inactive” in each case. The Potency is 3.32 µM (active) in assay [2]; 2.96 µM (active) in assay [3]; 1.87 µM (active) in assay [4]; 3.85 µM (active) in [5]; 1.32 µM (active) in assay [6].

With `COc1cc(Nc2ncc(F)c(Nc3ccc4c(n3)NC(=O)C(C)(C)O4)n2)cc(OC)c1OC`, the Potency result in [1], in [5] and in assay [7] was “inactive” each time. Also, the Potency was 3.72 µM (active) in [2]; 14.8 µM (active) in assay [3]; 0.418 µM (active) in [4]; 4.18 µM (active) in assay [6]; 0.935 µM (active) in [8].

For `COc1ccc(C2CC(c3ccccc3)=NN2c2ccc(S(N)(=O)=O)cc2)cc1` (centres undefined), the Potency result in assay [1], in assay [9] and in assay [7] was “inactive” in each case. Besides, the Potency in assay [4] was 18.7 µM (active); in assay [5] it was 12.2 µM (active); in assay [8], 16.6 µM (active).

With `O=C(Nc1ccccc1Br)N[C@@H]1CCN(c2ccc(C(F)(F)F)cn2)C1`, the Potency entry in assay [1] and in assay [7] was “inactive” in each case. Besides, the Potency in assay [9] is 11.8 µM (active); in assay [8], 18.7 µM (active).

Regarding `CCC(=O)NC[C@H](Cc1ccc(OCCc2nc(-c3ccccc3)oc2C)cc1)NC(C)=CC(=O)c1ccc(C(F)(F)F)cc1`, in assay [1], the Potency entry is “inactive”. Also, the Potency in assay [2] is 3.32 µM (active); in assay [3], 1.87 µM (active); in [4], 2.35 µM (active); in [5], 3.06 µM (active); in assay [6] it was 0.743 µM (active); in assay [8], 16.6 µM (active).

In the case of `CN(C[C@@H]1COCCO1)S(=O)(=O)Nc1ccc2ccc3ncc(-c4cnn(C)c4)cc3c(=O)c2c1`, the Potency entry in [1] is “inactive”. Also, the Potency is 0.372 µM (active) in assay [2], 7.43 µM (active) in assay [3], 2.96 µM (active) in assay [4] and 7.43 µM (active) in assay [6].

For `COc1cc2ncnc(Nc3ccc(F)c(Cl)c3)c2cc1OCCCN1CCOCC1`, the Potency in assay [1] is 38 µM (active); in assay [9] it was 4.29 µM (active); in [4], 1.91 µM (active) and 26.6 µM (active); in assay [5], 15.7 µM (active) and 19.5 µM (active); in assay [7], 42.9 µM (active); in assay [8], 13.6 µM (active).

For the compound `COc1ccc2cc(-c3nc(-c4ccc(S(C)=O)cc4)[nH]c3-c3ccncc3)ccc2c1` (centres undefined), the Potency entry in assay [1], in assay [9], in assay [7] and in [8] was “inactive” each time.

In the case of `O=C1c2c(O)cc(O)cc2O[C@H](c2cc(O)c(O)c(O)c2)[C@H]1O`, the Potency entry in assay [1], in [2] and in [7] was “inactive” in each case. Moreover, the Potency was 14.8 µM (active) in assay [3], 4.18 µM (active) in assay [4] and 23.5 µM (active) in assay [8].

For `CC(=O)O[C@]1(C(C)=O)CC[C@@H]2[C@@H]3C[C@H](C)C4=CC(=O)CC[C@]4(C)[C@H]3CC[C@@]21C`, the Potency result in assay [1], in assay [2], in assay [5], in assay [6] and in assay [7] was “inactive” throughout. Besides, in assay [4], the Potency is 18.7 µM (active).

For the compound `CC=CCC=CCCC(=O)[C@H]1O[C@@H]1C(N)=O`, the Potency result in [1], in assay [9], in assay [5] and in assay [7] was “inactive” in each case. In addition, the Potency in assay [8] is 18.7 µM (active).

As for `COCCCCC(=NOCCN)c1ccc(C(F)(F)F)cc1`, the Potency entry in assay [1], in assay [2], in [5], in assay [6] and in assay [7] was “inactive” in each case. The Potency is 23.5 µM (active) in [3] and 10.5 µM (active) in [4].

Turning to `COc1ccc2c(Oc3ccc(NC(=O)c4c(C)n(CC(C)(C)O)n(-c5ccccc5)c4=O)cc3F)ccnc2c1`, the Potency entry in [1] and in assay [5] was “inactive” throughout. The Potency is 0.059 µM (active) in assay [2], 23.5 µM (active) in assay [3], 14.8 µM (active) in [4] and 26.4 µM (active) in assay [8].

With `Cc1ccc([C@@H]2O[C@H](CO)[C@@H](O)[C@H](O)[C@@H]2O)cc1Cc1ccc(-c2ccc(F)cc2)s1`, the Potency entry in assay [1], in assay [9] and in assay [6] was “inactive” in each case. The Potency in [8] was 14.8 µM (active).

With `Cc1c(O)cccc1C(=O)N[C@@H](CSc1ccccc1)[C@H](O)CN1C[C@H]2CCCC[C@@H]2C[C@@H]1C(=O)NC(C)(C)C`, in [1], the Potency entry is “inactive”. For the same compound, the Potency was 18.7 µM (active) in [2], 23.5 µM (active) in [3], 16.6 µM (active) in [4] and 26.4 µM (active) in assay [8].

Turning to `CCNc1cc(NC2CCC(O)CC2)nc(Nc2ccc3c(ccn3Cc3ccccc3)c2)n1` (centres undefined), the Potency entry in assay [1] and in [7] was “inactive” each time. In addition, the Potency in [2] and in assay [3] was 29.6 µM (active) throughout.

On to `CCOC1OC(=O)C[C@H]1NC(=O)[C@@H]1CCCN1C(=O)[C@@H](NC(=O)c1ccc(N)c(Cl)c1)C(C)(C)C` (some centres undefined), for which the Potency result in assay [1] and in assay [7] was “inactive” in each case. The Potency is 1.87 µM (active) in assay [2]; 0.118 µM (active) in [3]; 14.8 µM (active) in assay [4]; 8.33 µM (active) in assay [6]; 1.18 µM (active) in [8].

As for `COCCOc1nc(-c2ccc(Cl)c(Cl)c2)n(-c2ccc(NC(=O)CCl)cc2)n1`, the Potency result in assay [1] and in assay [7] was “inactive” in each case. For the same compound, the Potency in assay [2] was 16.6 µM (active); in assay [3] it was 4.69 µM (active); in [4] it was 4.69 µM (active); in assay [6], 16.6 µM (active).

For the compound `CC(C(=O)O)c1ccc(-c2ccccc2)c(F)c1` (centres undefined), the Potency entry in assay [1], in [2], in assay [6] and in assay [7] was “inactive” throughout. For the same compound, in assay [3], the Potency is 14.8 µM (active).

With `CC1(C)Cc2c(sc(NC(=S)NC(=O)c3ccccc3)c2C(=O)O)CO1`, the Potency result in assay [1], in assay [2], in [5], in assay [6], in [7] and in assay [8] was “inactive” each time. Further, the values for the Potency in assay [3] and in [4] were 23.5 µM (active) and 1.66 µM (active), respectively.

On to `CC(C)OC(=O)CCCC=CC[C@@H]1[C@H](C=C[C@@H](O)COc2cccc(C(F)(F)F)c2)[C@H](O)C[C@@H]1O`, for which the Potency entry in [1], in assay [3] and in assay [7] was “inactive” each time. For the same compound, the Potency is 23.5 µM (active) in assay [2], 23.5 µM (active) in assay [6] and 14.8 µM (active) in assay [8].

`O=C(CCc1ccc(O)cc1)c1c(O)cc(O)cc1O[C@@H]1O[C@H](CO)[C@H](O)[C@H](O)[C@H]1O`: the Potency entry in [1], in [2], in assay [3], in [5], in assay [6] and in [7] was “inactive” each time. Also, the Potency entry in [8] was “inactive”.

Values taken from PubChem BioAssay (NCATS).
